# Compound activity (PubChem)
# CYP2C9 inh – blocks human cytochrome P450 2C9; P11712; CYP2C9 Supersomes, luciferin-H conversion, luminescence; inhibition, % at 5 µM; hit rate 20% among 96,000;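 active means blocking of liver enzyme CYP2C9 beyond about 50% at 5 µM, limit read from the data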
# Target sequence (P11712 whole entry, looked up): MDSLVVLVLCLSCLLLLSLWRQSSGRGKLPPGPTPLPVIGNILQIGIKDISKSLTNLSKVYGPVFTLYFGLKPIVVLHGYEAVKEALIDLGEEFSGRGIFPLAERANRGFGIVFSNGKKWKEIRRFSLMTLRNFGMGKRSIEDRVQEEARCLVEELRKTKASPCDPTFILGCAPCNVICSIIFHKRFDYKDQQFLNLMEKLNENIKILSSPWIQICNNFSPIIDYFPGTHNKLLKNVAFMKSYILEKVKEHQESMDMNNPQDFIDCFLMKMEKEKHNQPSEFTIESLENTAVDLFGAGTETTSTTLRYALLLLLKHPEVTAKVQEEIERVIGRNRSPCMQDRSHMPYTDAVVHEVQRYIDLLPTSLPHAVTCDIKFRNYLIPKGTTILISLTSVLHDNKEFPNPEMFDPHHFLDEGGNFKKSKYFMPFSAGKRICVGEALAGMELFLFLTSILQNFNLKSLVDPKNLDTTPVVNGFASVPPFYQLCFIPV
# CYP2C19 act – increases human CYP2C19 enzyme activity; 96,000 tested, under 10 active; P33261; recombinant CYP2C19, luciferin-H EGE luminescence; active compounds read high; 0 = fully inhibited enzyme, 1 = untreated enzyme; activation factor at 5 µM;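 active means activation factor of at least 2 at 5 µM in the primary screen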
# CYP2C19 inh – blocks human cytochrome P450 2C19; P33261; CYP2C19 Supersomes, luciferin-H EGE luminescence, 30 min; inhibition, % at 5 µM; hit rate 21% among 96,000; AID 778;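 active means CYP2C19 inhibition above a set limit at 5 µM in the primary screen, cut at about 50% in these data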
# CYP2C9 activ – activators of human CYP2C9; recombinant CYP2C9, luciferin-H conversion, luminescence; active compounds read high; factor 1 = untreated enzyme, 0 = blocked; hit rate 1.4% among 96,000; AID 1024; P11712; activation factor at 5 µM;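 active means activation factor of 2 or more for CYP2C9 at a 5 µM dose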
# Cav32 inh – blocks human Cav3.2 T-type calcium channel. Cav3.2-expressing cells, Fluo-4 calcium fluorescence FDSS; active compounds read low. B-score at 10 µM. hit rate 4% among 100,000. AID 449739;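 active means single-dose well whose peak fluorescence ratio is a statistical outlier from its plate by either plate-standardised score or position-corrected B-score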
# A number is an active result; i = inactive; nt = no result shown. Most compounds without a hit are left out; they make up all but 27% or so of the library.
SMILES,CYP2C9 inh,CYP2C19 act,CYP2C19 inh,CYP2C9 activ,Cav32 inh
CCOc1ccc2nc(Cl)c(/C=C/C(=O)c3ccco3)cc2c1,53,i,i,i,i
Cc1nn(Cc2ccc([N+](=O)[O-])cc2)c(=O)n1-c1cccc(F)c1,i,i,i,i,i
CC(C)Cc1cc(C(=O)NCc2cccs2)no1,i,i,80,i,i
COc1ccc(S(=O)(=O)N2Cc3ccccc3CC2C(=O)Nc2nccs2)cc1 (stereo unspecified),nt,i,93,nt,i
O=C(NCc1cccs1)c1cc(S(=O)(=O)N2CCCCC2)ccc1Cl,nt,nt,nt,nt,i
COC(=O)c1c(C(=O)OC)c2ccncn2c1Cl,80.0,i,80.7,i,i
COc1ccc(OCC(=O)NC(=S)N2CCCc3ccccc32)cc1,i,i,64.0,i,i
CCCCC(c1nnnn1Cc1ccco1)N1CCN(c2nc3ccccc3s2)CC1 (stereo unspecified),91,i,95,i,i
CCCc1ccc(Oc2cn[nH]c2-c2ccc(O)cc2O)cc1,89,i,96,i,i
CCOC(=O)c1cnc(SCc2ccc(C(C)(C)C)cc2)nc1N,69.9,i,i,i,-7.2
COC(=O)Cn1c(=O)c2c(nc(Br)n2CC(=O)OC)n(C)c1=O,i,i,i,i,i
COc1ccccc1N=c1scc(-c2ccc3c(c2)NC(=O)CO3)n1CC1CCCO1 (stereo unspecified),i,i,i,i,-3.9
CC1CCCCC1NC(=O)CC1Oc2ccccc2NC1=O (stereo unspecified),i,i,i,i,i
Cn1nc(C(F)(F)F)c(/C=N/OC(=O)c2ccccc2)c1Sc1ccc(Cl)cc1,89,i,i,i,i
Cc1cccc(C(C)C)c1-n1nnnc1-c1ccccc1,82,i,70,i,i
CCCCN1C(=S)NC[C@@H]1Cc1ccc(O)cc1,nt,nt,nt,nt,i
CC1CCCC(C)N1C(=O)CSc1nnc(-c2cccs2)o1 (stereo unspecified),i,i,84,i,i
CC(C)Sc1nnc(-c2c[nH]c3ccccc23)n1C,i,i,68,i,i
O=C(NCCc1ccccc1)C1CCN(S(=O)(=O)c2cccc3nonc23)CC1,i,i,i,2.3,i
COc1ccc(-c2[nH]ncc2/C=N\NS(=O)(=O)c2ccc(Cl)cc2)cc1,68,i,90,i,i
COc1ccc(CCNC(=O)CSCc2ccc(C)cc2)cc1OC,nt,nt,nt,nt,i
COC(=O)C1=C(O)/C(=C\c2ccc(CNC(=O)C(=O)Nc3ccc(C)c(C)c3)o2)N=C1C,80,i,50,i,i
O=C(c1ccco1)N1CCN(c2ncnc3scc(-c4ccccc4)c23)CC1,i,i,i,i,i
CSc1cccc(NC(=O)C2CCCN(S(=O)(=O)c3ccc(F)cc3)C2)c1 (stereo unspecified),i,i,i,i,-6.31
COC(C[C@@H](O)CC(=O)COCc1ccccc1)OC,nt,nt,nt,nt,i
SMILES,CYP2C9 inh,CYP2C19 act,CYP2C19 inh,CYP2C9 activ,Cav32 inh
O=C(NCc1cccs1)c1ccccc1,i,i,i,i,i
CCOC(=O)N1CCC(NC2CCCCCCC2)CC1,i,i,58,i,i
COc1ccc(OC)c(-c2cc(C(=O)Nc3c(C)nn(Cc4ccccc4Cl)c3C)no2)c1,i,i,i,i,i
O=C1c2ccccc2C(=O)N1CSc1ncccn1,i,i,61,i,i
CC(=O)Nc1ccccc1O,nt,nt,nt,nt,i
O=C(CC(=O)N1CCN(c2ccccn2)CC1)Nc1ccc2nc3n(c(=O)c2c1)CCCCC3,78,i,i,i,nt
Cc1ccc2nc(SCC(=O)c3ccc(Cl)s3)[nH]c2c1,60,i,i,i,i
CCOc1ccc(C(=O)NCC(=O)OC(C)C(=O)NCc2ccco2)cc1OCC (stereo unspecified),i,i,i,i,i
Cc1ccc2nc(NC(=O)C3CCCN(S(=O)(=O)c4cccc5nsnc45)C3)sc2c1 (stereo unspecified),51.7,i,i,i,i
CCOC(=O)c1c(C)[nH]c(C)c1C(=O)CSc1nnc(-c2ccncc2)n1C,63,i,98,i,nt
O=C(Nc1ccc2c(c1)OCCO2)C1CCCN(S(=O)(=O)c2cccc3nsnc23)C1 (stereo unspecified),i,i,i,i,i
O=C(CSc1nnc(-c2ccccc2)c(-c2ccccc2)n1)N1CCc2ccccc21,i,i,i,i,-4.5
Cc1ccc(C2CC(=O)c3cnc(N4CC(C)CC(C)C4)nc3C2)cc1 (stereo unspecified),i,i,i,i,nt
CC(=O)Nc1c(C(=O)N2CCCCCC2)cnn1-c1ccccc1Cl,nt,nt,nt,nt,i
Cc1ccc2c(c1)c(C)c(C)n2CC(O)Cn1nc(C)c(Br)c1C (stereo unspecified),95.7,i,97.1,i,i
O=C1/C(=C\c2ccc3ccccc3c2)CCCc2ccccc21,nt,nt,nt,nt,i
Oc1ccccc1C(=S)N1CCCCC1,i,i,78,i,i
O=C(NC1CCCCC1)c1cccc(S(=O)(=O)N2CCOCC2)c1,i,i,i,i,i
O=C(C1=C(O)C(=O)N(Cc2ccco2)C1c1cccnc1)c1cc2ccccc2o1 (stereo unspecified),i,i,i,i,i
Cc1ccc(Cn2c(CN(C)Cc3ccccc3)nc3c2c(=O)n(C)c(=O)n3C)cc1,94,i,78,i,-5.2
COC(=O)Cn1c(=NC(=O)CSCC(=O)NC2CCCCC2)sc2cc(OC)ccc21,i,i,i,i,i
O=C(CSc1ccc2nnc(-c3ccccn3)n2n1)Nc1ccc2c(c1)OCO2,i,i,i,i,i
COc1cccc(-c2noc(Cn3nc(C)c([N+](=O)[O-])c3C)n2)c1,i,i,56,i,i
CCC(C)(C)NC(=O)CN(CC1CCCO1)C(=O)CCC(=O)Nc1nccs1 (stereo unspecified),i,i,i,i,i
COCCn1c(SCC(=O)Nc2sccc2C(N)=O)nc2cc(Cl)ccc2c1=O,60,i,i,i,nt
SMILES,CYP2C9 inh,CYP2C19 act,CYP2C19 inh,CYP2C9 activ,Cav32 inh
O=C(NC(=O)c1ccncc1)NC(c1ccccc1)c1ccccc1,i,i,i,i,i
O=C(Nc1nnc(-c2ccncc2)s1)C1CCCO1 (stereo unspecified),i,i,78,i,i
Cc1ccc(N(C)C(=O)N2CCN(S(=O)(=O)c3c(C)cc(C)cc3C)CC2)cc1,75,i,64,i,-6
COc1cc(S(=O)(=O)N(Cc2ccc(C)cc2)C2CCCCC2)ccc1-n1cnnn1,84.3,i,86.5,i,i
Cc1nn(-c2ccccc2)c2sc(C(=O)C(C#N)c3ccccn3)cc12 (stereo unspecified),i,i,i,i,nt
O=C(Nc1ncc2c(n1)CC(c1ccco1)CC2=O)c1ccccc1 (stereo unspecified),i,i,i,i,i
CCOC(=O)c1sc(-c2ccccc2)cc1NC(=O)CSc1nnnn1C,i,i,i,i,i
COc1ccc(CCNS(=O)(=O)c2ccc3c(c2)oc(=O)n3C)cc1OC,nt,nt,nt,nt,i
Cc1ccc(-c2nn(C)c(=O)c3ccccc23)cc1S(=O)(=O)N1CCOCC1,nt,nt,nt,nt,i
